The target of experiment [1] is human Neuropeptide Receptor Y1 (NPY1), NPY1R (gene 4886) (UniProt P25929). The experiment is described as follows: NVS_GPCR_hNPY1: NovaScreen (NVS) G Protein-Coupled Receptor Assay for human Neuropeptide Receptor Y1 (NPY1) (AID 2283276). The method in brief:
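Cell-free radioligand binding using receptor extracted from SK-N-MC cells, 1 h incubation, filter-based scintillation counting. Primary screen single concentration 25 uM in duplicate; actives followed in concentration series. Loss of bound signal scored versus DMSO.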

The target of experiment [2] is Muscarinic acetylcholine receptor M5 (Homo sapiens) (UniProt P08912). The experiment is described as follows: NVS_GPCR_hM5: NovaScreen (NVS) G Protein-Coupled Receptor Assay for human Muscarinic, M5 Receptor (AID 2283275). The method in brief:
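Radioligand displacement on CHO-derived membrane preparations, 1 h, filter-based scintillation counting. Single-concentration duplicate screen at 25 uM; hits (e.g. 30% inhibition) retested in singleton concentration-response up to 50 uM. Loss of binding fitted versus DMSO.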

Experiment [3] deals with human Opioid Receptor Delta 1 (Opiate D1), OPRD1 (gene 4985) (UniProt P41143). Description: NVS_GPCR_hOpiate_D1: NovaScreen (NVS) G Protein-Coupled Receptor Assay for human Opioid Receptor Delta 1 (Opiate D1) (AID 2283280). The method in brief: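 Radioligand displacement on membranes from CHO cells expressing the receptor, read by filter scintillation counting 1 h after dosing. Duplicate single-point screen at 25 uM, then concentration series for actives; loss of signal versus DMSO.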

The target of experiment [4] is human Thromboxane A2 Receptor (TXA2), TBXA2R (gene 6915) (UniProt P21731). The experiment is described as follows: NVS_GPCR_hTXA2: NovaScreen (NVS) G Protein-Coupled Receptor Assay for human Thromboxane A2 Receptor (TXA2) (AID 2283282).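 Also: actives reduce bound radioligand signal relative to DMSO baseline.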 Put shortly:
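Filter scintillation counting of bound radioligand, human platelet protein, 1 h exposure. Single-concentration duplicates (25 uM) first, concentration-response follow-up for actives. Binding loss scored against DMSO baseline.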

For experiment [5], the target named is guinea pig Bradykinin Receptor B2 (BK2), BDKRB2 (gene 100135486) (UniProt O70526). The experiment is described as follows: NVS_GPCR_gBK2: NovaScreen (NVS) G Protein-Coupled Receptor Assay for guinea pig Bradykinin Receptor B2 (BK2) (AID 2283292). The method in brief:
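Radioligand displacement on guinea pig ileum membranes for 1 h, read by filter-based scintillation counting; loss of signal relative to DMSO. Compounds were screened in duplicate at 25 uM, and those passing the threshold were retested in concentration-response up to 50 uM.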

Experiment [6] has as its target mouse Cholecystokinin, CCK2 Receptor (CCKB), Cckbr (gene 12426) (UniProt P56481). The experiment is described as follows: NVS_GPCR_mCKKBCentral: NovaScreen (NVS) G Protein-Coupled Receptor Assay for mouse Cholecystokinin, CCK2 Receptor (CCKB) (AID 2283293). Put shortly: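 Radioligand displacement binding on mouse forebrain membranes, 2 h exposure, filter-based scintillation counting. Primary screen in duplicate at 25 uM; actives (e.g. ≥30% inhibition) retested in concentration-response up to 50 uM; loss of binding signal relative to DMSO.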

For experiment [7], the target named is guinea pig Serotonin, 5-Hydroxytryptamine Receptor 4 (5HT4), HTR4 (gene 100135548) (UniProt O70528). The experiment is described as follows: NVS_GPCR_g5HT4: NovaScreen (NVS) G Protein-Coupled Receptor Assay for guinea pig Serotonin, 5-Hydroxytryptamine Receptor 4 (5HT4) (AID 2283294). Put shortly:
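Guinea pig striatal membranes; radioligand competitive displacement, filtration and scintillation counting after 1 h. Primary screen in duplicate at 25 uM; actives then tested in concentration series; loss of binding signal fitted relative to DMSO.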

Experiment [8] has as its target human Muscarinic, M4 Receptor, CHRM4 (gene 1132) (UniProt P08173). The experiment is described as follows: NVS_GPCR_hM4: NovaScreen (NVS) G Protein-Coupled Receptor Assay for human Muscarinic, M4 Receptor (AID 2283274). Put shortly:
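Cell-free radioligand displacement using CHO-derived human M4 receptor protein, 1 h after dosing; bound radioactivity by filtration and scintillation counting. Primary screen single 25 uM duplicate, actives followed in concentration series.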

For experiment [9], the target named is human Neurotensin Receptor (NTS), NTSR1 (gene 4923) (UniProt P30989). The experiment is described as follows: NVS_GPCR_hNTS: NovaScreen (NVS) G Protein-Coupled Receptor Assay for human Neurotensin Receptor (NTS) (AID 2283279). The method in brief: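 Radioligand displacement on human NTSR1 protein from CHO cells, cell-free, 1 h, filter-based scintillation counting. Primary screen at 25 uM in duplicate; hits rerun in concentration-response up to 50 uM.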

Experiment [10] concerns the target rat Adrenergic, Alpha 1, Non-selective Receptor (Adra1), Adra1a (gene 29412) (UniProt P43140). The experiment is described as follows: NVS_GPCR_rAdra1_NonSelective: NovaScreen (NVS) G Protein-Coupled Receptor Assay for rat Adrenergic, Alpha 1, Non-selective Receptor (Adra1) (AID 2283289). Put shortly:
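Rat forebrain membranes; radioligand displacement read by filter-based scintillation counting 1 h after dosing. Primary screen in duplicate at 25 uM; hits (e.g. ≥30% inhibition) rerun as concentration–response to 50 uM max. Fitted versus DMSO.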

In experiment [11] the target is Muscarinic acetylcholine receptor M2 (Homo sapiens) (UniProt P08172). Description: NVS_GPCR_hM2: NovaScreen (NVS) G Protein-Coupled Receptor Assay for human Muscarinic, M2 Receptor (AID 2283273). Put shortly: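 CHO membrane prep, radioligand + test compound, 1 h; filtration, scintillation count. Screen 25 uM duplicate → conc. series for actives. Readout: decrease in binding vs DMSO control.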

Experiment [12] has as its target mouse Cholecystokinin, CCK1 Receptor (CCKA), Cckar (gene 12425) (UniProt O08786). Description: NVS_GPCR_mCCKAPeripheral: NovaScreen (NVS) G Protein-Coupled Receptor Assay for mouse Cholecystokinin, CCK1 Receptor (CCKA) (AID 2283285). Put shortly: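 Radioligand competitive displacement on mouse pancreatic membranes, 2 h incubation; filter-based scintillation counting, loss of signal versus DMSO. Single-concentration screen at 25 uM in duplicate, actives retested in concentration-response up to 50 uM.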

In experiment [13] the test system is 5-hydroxytryptamine receptor 2C (pig). The experiment is described as follows: NVS_GPCR_p5HT2C: NovaScreen (NVS) G Protein-Coupled Receptor Assay for pig Serotonin, 5-Hydroxytryptamine Receptor 2C (5HT2C) (AID 2283288). Put shortly:
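Pig choroid plexus membranes; radioligand competitive binding, filter-based scintillation counting, read 1 h after dosing. Primary screen in duplicate at 25 uM; actives then run as concentration series; loss of signal versus DMSO baseline.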

Experiment [14] addresses rat Serotonin, 5-Hydroxytryptamine Receptor (5HT), Non-Selective Binding, Htr1a (gene 24473) (UniProt P19327). Description: NVS_GPCR_r5HT_NonSelective: NovaScreen (NVS) G Protein-Coupled Receptor Assay for rat Serotonin, 5-Hydroxytryptamine Receptor (5HT), Non-Selective Binding (AID 2283295). The method in brief:
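Radioligand displacement on rat cortical membranes, 1 h incubation, filter-based scintillation counting. Primary duplicates at 25 uM, actives retested in concentration series; loss of signal fitted against DMSO as baseline.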

Experiment [15] has as its target human Orphanin, Opioid Related Nociceptin Receptor 1 (ORL1), OPRL1 (gene 4987) (UniProt P41146). Description: NVS_GPCR_hORL1: NovaScreen (NVS) G Protein-Coupled Receptor Assay for human Orphanin, Opioid Related Nociceptin Receptor 1 (ORL1) (AID 2283283). Put shortly:
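Filter-based radioligand displacement with receptor extracted from HEK293 cells, read 1 hour after dosing by scintillation counting. Duplicate single-point screen at 25 uM; qualifying chemicals then run in concentration-response to 50 uM, analysed relative to DMSO.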

Experiment [16] concerns rabbit Platelet Activating Factor Receptor (PAF), gene 100354046. The experiment is described as follows: NVS_GPCR_rabPAF: NovaScreen (NVS) G Protein-Coupled Receptor Assay for rabbit Platelet Activating Factor Receptor (PAF) (AID 2283287). The method in brief: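 Rabbit platelet membrane preparation; radioligand displacement read by filter-based scintillation counting 1 h after dosing, loss of signal versus DMSO. Primary screen in duplicate at 25 uM, actives followed up in concentration series.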

The target in experiment [17] is human Purinergic Receptor P2Y, P2RY1 (gene 5028) (UniProt P47900). The experiment is described as follows: NVS_GPCR_hPY2: NovaScreen (NVS) G Protein-Coupled Receptor Assay for human Purinergic Receptor P2Y (AID 2283281). The method in brief:
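Cell-free radioligand binding using U937-derived protein, 1 h after dosing, filter-based scintillation counting. Screened in duplicate at 25 uM; actives rerun as concentration-response up to 50 uM; loss of signal versus DMSO.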

In experiment [18] the target is rat Serotonin, 5-Hydroxytryptamine Receptor 1 (5HT1), Non-Selective Binding, Htr1a (gene 24473) (UniProt P19327). Description: NVS_GPCR_r5HT1_NonSelective: NovaScreen (NVS) G Protein-Coupled Receptor Assay for rat Serotonin, 5-Hydroxytryptamine Receptor 1 (5HT1), Non-Selective Binding (AID 2283286). The method in brief: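 Rat cortical membranes, radioligand displacement, 1 h incubation, read by filter scintillation. Primary screen in duplicate at 25 uM. Hits (e.g. ≥30% inhibition) went to concentration-response up to 50 uM, fitted as loss of binding versus DMSO.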

The target in experiment [19] is human Vasopressin 1A Receptor (V1A), AVPR1A (gene 552) (UniProt P37288). The experiment is described as follows: NVS_GPCR_hV1A: NovaScreen (NVS) G Protein-Coupled Receptor Assay for human Vasopressin 1A Receptor (V1A) (AID 2283284). Put shortly:
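Cell-free radioligand displacement on human platelet preparations, 1.5 h incubation, filter-based scintillation counting. Chemicals first tested in duplicate at 25 uM; actives then run in concentration-response up to 50 uM, loss of signal fitted against DMSO.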

Records with an inconclusive call do not appear. Calls of active or inactive are those of the source. The calls were made as follows: active = hit-call score of the fitted dose curve at least 0.9, where 1 is the maximum; inconclusive = response in the unintended direction; inactive = score below 0.9.

human Thromboxane A2 Receptor (TXA2), TBXA2R (gene 6915), sequence (P21731 whole entry, looked up): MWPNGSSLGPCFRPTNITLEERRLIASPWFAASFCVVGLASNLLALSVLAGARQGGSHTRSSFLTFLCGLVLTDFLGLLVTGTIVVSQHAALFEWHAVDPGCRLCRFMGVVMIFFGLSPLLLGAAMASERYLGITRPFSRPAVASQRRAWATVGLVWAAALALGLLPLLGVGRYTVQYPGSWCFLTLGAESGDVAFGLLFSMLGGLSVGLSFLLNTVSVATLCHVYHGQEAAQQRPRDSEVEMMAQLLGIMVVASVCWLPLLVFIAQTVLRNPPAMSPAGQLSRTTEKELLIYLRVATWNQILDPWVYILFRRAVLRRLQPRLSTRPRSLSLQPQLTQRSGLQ
Muscarinic acetylcholine receptor M5 (Homo sapiens), sequence (P08912 whole entry, looked up): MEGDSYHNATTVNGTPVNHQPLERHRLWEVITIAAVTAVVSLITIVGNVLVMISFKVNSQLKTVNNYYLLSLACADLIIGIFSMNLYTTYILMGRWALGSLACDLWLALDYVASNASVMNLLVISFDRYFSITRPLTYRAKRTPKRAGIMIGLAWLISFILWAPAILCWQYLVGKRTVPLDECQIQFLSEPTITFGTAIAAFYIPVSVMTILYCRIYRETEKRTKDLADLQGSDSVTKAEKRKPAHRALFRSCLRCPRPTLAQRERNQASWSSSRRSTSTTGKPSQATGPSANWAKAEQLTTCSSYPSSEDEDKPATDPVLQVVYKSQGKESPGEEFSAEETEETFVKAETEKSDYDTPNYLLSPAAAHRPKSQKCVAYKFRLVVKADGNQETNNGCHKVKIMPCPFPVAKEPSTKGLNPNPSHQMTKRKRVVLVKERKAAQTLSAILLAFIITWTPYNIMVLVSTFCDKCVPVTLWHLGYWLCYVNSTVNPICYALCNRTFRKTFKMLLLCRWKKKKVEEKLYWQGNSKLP
mouse Cholecystokinin, CCK1 Receptor (CCKA), Cckar (gene 12425), sequence (O08786 whole entry, looked up): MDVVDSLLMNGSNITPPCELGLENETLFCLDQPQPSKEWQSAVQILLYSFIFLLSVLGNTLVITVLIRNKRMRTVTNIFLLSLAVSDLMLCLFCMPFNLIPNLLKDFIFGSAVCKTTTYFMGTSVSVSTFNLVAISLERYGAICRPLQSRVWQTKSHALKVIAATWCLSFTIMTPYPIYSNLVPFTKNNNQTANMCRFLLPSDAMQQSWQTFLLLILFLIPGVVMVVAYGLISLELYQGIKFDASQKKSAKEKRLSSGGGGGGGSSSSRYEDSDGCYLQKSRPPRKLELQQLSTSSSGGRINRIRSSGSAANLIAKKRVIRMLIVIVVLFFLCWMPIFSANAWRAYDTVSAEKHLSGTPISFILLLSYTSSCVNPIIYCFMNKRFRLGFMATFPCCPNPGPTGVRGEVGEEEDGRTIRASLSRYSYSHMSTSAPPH
human Opioid Receptor Delta 1 (Opiate D1), OPRD1 (gene 4985), sequence (P41143 whole entry, looked up): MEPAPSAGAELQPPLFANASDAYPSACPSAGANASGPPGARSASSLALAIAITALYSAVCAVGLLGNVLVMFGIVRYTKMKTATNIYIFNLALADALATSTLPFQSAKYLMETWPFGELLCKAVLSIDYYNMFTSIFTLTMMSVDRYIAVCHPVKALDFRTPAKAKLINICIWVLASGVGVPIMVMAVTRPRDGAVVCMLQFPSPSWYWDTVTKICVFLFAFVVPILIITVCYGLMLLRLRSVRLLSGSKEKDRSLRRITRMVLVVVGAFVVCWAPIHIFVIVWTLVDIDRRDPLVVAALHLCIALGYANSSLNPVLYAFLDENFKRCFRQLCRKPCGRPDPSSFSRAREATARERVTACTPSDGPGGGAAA
Muscarinic acetylcholine receptor M2 (Homo sapiens), sequence (P08172 whole entry, looked up): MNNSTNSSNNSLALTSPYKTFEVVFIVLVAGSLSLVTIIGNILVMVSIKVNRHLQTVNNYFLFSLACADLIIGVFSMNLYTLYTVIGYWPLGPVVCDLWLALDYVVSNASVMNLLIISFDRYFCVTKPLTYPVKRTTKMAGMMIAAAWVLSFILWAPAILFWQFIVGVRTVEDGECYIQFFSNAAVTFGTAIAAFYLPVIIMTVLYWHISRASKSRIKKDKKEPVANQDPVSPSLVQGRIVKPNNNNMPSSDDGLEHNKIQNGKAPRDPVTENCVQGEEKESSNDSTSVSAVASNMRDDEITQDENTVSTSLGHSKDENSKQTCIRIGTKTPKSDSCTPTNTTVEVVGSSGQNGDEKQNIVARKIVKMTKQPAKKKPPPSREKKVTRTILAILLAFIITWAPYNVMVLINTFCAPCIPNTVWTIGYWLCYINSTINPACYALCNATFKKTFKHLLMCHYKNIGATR
rat Adrenergic, Alpha 1, Non-selective Receptor (Adra1), Adra1a (gene 29412), sequence (P43140 whole entry, looked up): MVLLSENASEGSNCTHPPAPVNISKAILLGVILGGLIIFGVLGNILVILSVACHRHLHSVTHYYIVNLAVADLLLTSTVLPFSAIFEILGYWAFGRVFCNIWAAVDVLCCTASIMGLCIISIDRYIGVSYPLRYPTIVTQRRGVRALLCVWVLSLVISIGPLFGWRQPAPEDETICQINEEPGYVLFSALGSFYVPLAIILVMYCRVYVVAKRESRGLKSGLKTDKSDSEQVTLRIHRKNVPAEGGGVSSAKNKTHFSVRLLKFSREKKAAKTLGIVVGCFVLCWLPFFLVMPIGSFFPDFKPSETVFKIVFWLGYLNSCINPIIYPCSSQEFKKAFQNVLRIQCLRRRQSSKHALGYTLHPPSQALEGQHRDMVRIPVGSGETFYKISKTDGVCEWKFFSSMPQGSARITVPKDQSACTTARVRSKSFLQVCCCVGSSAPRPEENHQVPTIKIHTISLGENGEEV
human Muscarinic, M4 Receptor, CHRM4 (gene 1132), sequence (P08173 whole entry, looked up): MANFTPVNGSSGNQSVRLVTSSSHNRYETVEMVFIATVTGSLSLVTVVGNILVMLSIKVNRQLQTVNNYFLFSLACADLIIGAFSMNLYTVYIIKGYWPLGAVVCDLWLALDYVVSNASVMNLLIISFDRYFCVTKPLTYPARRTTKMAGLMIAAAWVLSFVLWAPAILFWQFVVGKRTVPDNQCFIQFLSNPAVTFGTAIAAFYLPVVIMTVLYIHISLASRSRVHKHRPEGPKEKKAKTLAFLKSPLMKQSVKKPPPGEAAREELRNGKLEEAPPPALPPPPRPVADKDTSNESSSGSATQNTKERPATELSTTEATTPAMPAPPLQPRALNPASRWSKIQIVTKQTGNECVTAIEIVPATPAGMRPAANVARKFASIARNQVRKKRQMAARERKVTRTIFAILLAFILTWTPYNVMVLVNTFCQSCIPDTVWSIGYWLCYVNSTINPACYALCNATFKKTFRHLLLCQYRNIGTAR
guinea pig Serotonin, 5-Hydroxytryptamine Receptor 4 (5HT4), HTR4 (gene 100135548), sequence (O70528 whole entry, looked up): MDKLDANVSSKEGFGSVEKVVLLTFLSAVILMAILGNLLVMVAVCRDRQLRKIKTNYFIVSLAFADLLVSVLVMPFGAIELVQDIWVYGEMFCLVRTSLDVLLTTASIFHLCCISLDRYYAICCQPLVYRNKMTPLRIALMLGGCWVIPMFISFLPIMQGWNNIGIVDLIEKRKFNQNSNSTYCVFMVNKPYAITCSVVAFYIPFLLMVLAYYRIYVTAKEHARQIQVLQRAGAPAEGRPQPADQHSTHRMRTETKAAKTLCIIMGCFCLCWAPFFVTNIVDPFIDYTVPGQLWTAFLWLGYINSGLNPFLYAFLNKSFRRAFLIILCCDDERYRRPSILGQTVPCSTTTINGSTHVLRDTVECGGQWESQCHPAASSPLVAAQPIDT
guinea pig Bradykinin Receptor B2 (BK2), BDKRB2 (gene 100135486), sequence (O70526 whole entry, looked up): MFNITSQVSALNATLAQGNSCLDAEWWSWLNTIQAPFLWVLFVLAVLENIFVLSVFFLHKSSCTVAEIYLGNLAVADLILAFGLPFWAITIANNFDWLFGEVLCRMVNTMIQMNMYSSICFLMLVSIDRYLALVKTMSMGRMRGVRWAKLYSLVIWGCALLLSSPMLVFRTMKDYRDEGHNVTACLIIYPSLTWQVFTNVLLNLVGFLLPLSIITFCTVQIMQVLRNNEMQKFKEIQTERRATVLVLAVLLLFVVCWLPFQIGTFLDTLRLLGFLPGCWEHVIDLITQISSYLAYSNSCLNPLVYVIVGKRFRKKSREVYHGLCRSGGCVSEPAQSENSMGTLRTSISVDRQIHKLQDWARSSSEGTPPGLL
human Purinergic Receptor P2Y, P2RY1 (gene 5028), sequence (P47900 whole entry, looked up): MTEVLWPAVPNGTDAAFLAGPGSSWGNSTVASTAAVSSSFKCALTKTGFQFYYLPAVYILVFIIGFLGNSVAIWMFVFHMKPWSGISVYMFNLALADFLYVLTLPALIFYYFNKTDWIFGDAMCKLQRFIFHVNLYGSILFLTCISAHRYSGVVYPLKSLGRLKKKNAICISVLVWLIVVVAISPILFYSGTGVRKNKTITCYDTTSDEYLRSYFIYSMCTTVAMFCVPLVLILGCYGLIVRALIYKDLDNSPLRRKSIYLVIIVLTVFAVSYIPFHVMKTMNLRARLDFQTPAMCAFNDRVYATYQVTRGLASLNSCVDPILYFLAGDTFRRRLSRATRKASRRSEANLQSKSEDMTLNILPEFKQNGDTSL
human Vasopressin 1A Receptor (V1A), AVPR1A (gene 552), sequence (P37288 whole entry, looked up): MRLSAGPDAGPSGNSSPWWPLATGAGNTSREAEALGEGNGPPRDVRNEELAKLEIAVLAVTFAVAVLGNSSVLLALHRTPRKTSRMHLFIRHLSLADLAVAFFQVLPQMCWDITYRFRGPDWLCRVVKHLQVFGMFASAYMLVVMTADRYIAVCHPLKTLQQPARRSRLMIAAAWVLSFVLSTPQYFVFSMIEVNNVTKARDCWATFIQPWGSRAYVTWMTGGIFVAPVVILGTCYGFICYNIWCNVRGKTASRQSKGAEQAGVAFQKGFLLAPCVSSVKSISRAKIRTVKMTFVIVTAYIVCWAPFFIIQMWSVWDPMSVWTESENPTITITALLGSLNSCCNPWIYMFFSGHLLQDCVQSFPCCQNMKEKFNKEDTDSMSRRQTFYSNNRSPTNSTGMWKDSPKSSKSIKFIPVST

Take `Oc1cccc(O)c1`: the call in experiment [1] was inactive.

What is called AC50 is the midpoint of the concentration-response curve, whichever way the signal moves. With `Cc1oc(-c2ccccc2)nc1CCOc1ccc(C[C@H](Nc2ccccc2C(=O)c2ccccc2)C(=O)O)cc1`, the outcome in experiment [2] and in [5] was inactive. In addition, the AC50 in experiment [3] was 12.8 µM (active); in experiment [4], 3.52 µM (active); in experiment [6], 46 µM (active); in experiment [7], 25 µM (active).

On to `NC(=O)N(O)[C@@H]1C=C[C@H](Oc2cccc(Oc3ccc(F)cc3)c2)C1`, for which the values for the AC50 in experiment [8], in experiment [9] and in experiment [7] were 25 µM (active), 8.13 µM (active) and 17.6 µM (active), respectively. In addition, the result in experiment [2] and in [10] was inactive.

Turning to `CCc1nn(C2CCCCC2)c2cc(C3(C#N)CCC(C(=O)O)CC3)ccc12` (configuration not stated), the call in experiment [3] was inactive.

`CCCCCCCC(=O)O`: the result in experiment [11] was inactive. Besides, the AC50 in [8] is 6.66 µM (active).

Consider `O=C(O)Cc1cc(I)c(Oc2cc(I)c(O)c(I)c2)c(I)c1`, for which the outcome in experiment [12] and in [10] was inactive.

Regarding `CCN(CC)CCNc1ccc(CNC=O)c2sc3ccc(OC)cc3c(=O)c12`, the AC50 is 11.7 µM (active) in experiment [11]; 8.13 µM (active) in experiment [8]; 7.21 µM (active) in [2]; 13.5 µM (active) in [13]; 20.1 µM (active) in experiment [10]; 7.23 µM (active) in experiment [7]. The AC50 in experiment [14] was 40.2 µM (active). The compound was classed as inactive in experiment [3].

With `ClC1=C(Cl)C(Cl)(Cl)C(Cl)=C1Cl`, the call in [12] was inactive.

With `O=C(OCCOCCOC(=O)c1ccccc1)c1ccccc1`, the call in experiment [2] was inactive.

Take `CCCCC(CC)COC(=O)CCCCC(=O)OCc1ccccc1` (configuration not stated): the concentration at half-maximal activity (AC50) in experiment [4] is 12.7 µM (active).

Take `CCC(=C(c1ccc(O)cc1)c1ccc(OCCN(C)C)cc1)c1ccccc1`: the compound was called inactive in [11] and in experiment [15]. In addition, the AC50 was 2.52 µM (active) in [2], 0.808 µM (active) in experiment [12], 4.17 µM (active) in [16] and 0.868 µM (active) in experiment [7].

As to `CCCCCCCCCCCCc1ccccc1S(=O)(=O)O`, the AC50 is 33.5 µM (active) in experiment [8]; 17.2 µM (active) in [2]; 7.58 µM (active) in experiment [3]; 12.3 µM (active) in experiment [17]; 12.1 µM (active) in [4]; 38.7 µM (active) in experiment [10].

With `C#C[C@]1(O)CC[C@H]2[C@@H]3CCC4=CC(=O)CC[C@@H]4[C@H]3CC[C@@]21C`, the compound was classed as inactive in experiment [17].

As to `C=C(C)C(=O)OCCC(F)(F)C(F)(F)C(F)(F)C(F)(F)C(F)(F)C(F)(F)F`, the call in [4] and in experiment [18] was inactive.

`Cc1cc(C)c(O)c(C)c1`: the call in [7] was inactive.

For `CCCCCCCCC(=O)O`, the AC50 in [19] is 5.76 µM (active). Moreover, the result in [10] and in [5] was inactive.

Source of the values: PubChem BioAssay (EPA / NIEHS).
